TDP1 cell CPT = qHTS for Inhibitors of human tyrosyl-DNA phosphodiesterase 1 (TDP1): qHTS in cells in presence of CPT; 420,000 compounds, 12% hits; chicken DT40 Tdp1-/-;hTDP1 cells + 20 nM CPT, ATP luminescence, 48 h; Potency, µM (top dose mostly 46.2 µM), most hits filed as inhibitors; also: nearly all actives have a fitted effect of over 55% in size
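Chicken DT40 Tdp1-/- cells stably complemented with human TDP1 were seeded at 400 cells/well in medium containing 20 nM camptothecin, exposed to pin-transferred compounds, and grown at 37 °C for at least 48 hr. Viability was read as ATP luminescence.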
RORg inh = qHTS for inhibitors of ROR gamma transcriptional activity. Drosophila S2 Gal4-RORgamma UAS-luciferase reporter, 20 h. Potency, µM (series often up to 53.6 µM), hits mostly inhibitors. 310,000 compounds, 5.4% hits. AID 2551, 2010; also: nearly all actives have a fitted effect of over 60% in size
Target sequence (P51450 whole entry, looked up, the tested form may be a part): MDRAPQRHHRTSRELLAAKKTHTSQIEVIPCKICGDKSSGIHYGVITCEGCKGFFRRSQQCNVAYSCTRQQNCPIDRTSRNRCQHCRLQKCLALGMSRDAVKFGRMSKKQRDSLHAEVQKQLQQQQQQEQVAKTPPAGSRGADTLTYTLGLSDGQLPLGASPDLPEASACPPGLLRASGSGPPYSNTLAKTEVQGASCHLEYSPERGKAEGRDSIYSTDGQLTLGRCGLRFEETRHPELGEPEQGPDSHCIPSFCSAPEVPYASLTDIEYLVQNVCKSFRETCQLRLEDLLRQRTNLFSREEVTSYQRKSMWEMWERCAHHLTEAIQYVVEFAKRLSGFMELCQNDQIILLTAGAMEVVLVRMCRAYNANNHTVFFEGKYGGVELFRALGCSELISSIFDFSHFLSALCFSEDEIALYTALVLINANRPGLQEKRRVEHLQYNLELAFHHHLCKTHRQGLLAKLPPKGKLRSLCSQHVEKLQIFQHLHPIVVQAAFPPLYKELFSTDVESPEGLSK
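ROR gamma transcriptional activity was tracked as Gal4-UAS luciferase output in stably transfected Drosophila Schneider cells, with compound added 1 hr before 700 uM copper sulfate induction and a 20 hr ambient-temperature incubation.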
TDP1 cell noCPT = qHTS for Inhibitors of human tyrosyl-DNA phosphodiesterase 1 (TDP1): qHTS in cells in absence of CPT. DT40 Tdp1-/- hTDP1 cells, no CPT, ATP luminescence, 48 h. Potency, µM (doses to about 46.2 µM), hits mostly inhibitors. 420,000 compounds, 15% hits; also: nearly all actives have a fitted effect of over 55% in size
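Growth of hTDP1-complemented DT40 Tdp1-knockout cells is measured by ATP luminescence after at least 48 hr compound exposure at 37 °C, with DMSO substituting for the 20 nM CPT used in the parallel screen.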
Gal4-VP16 FLuc = VP16 counterscreen qHTS for inhibitors of ROR gamma transcriptional activity; Drosophila S2 Gal4-VP16 UAS-luciferase, luminescence, 20 h; Potency, µM (series often up to 53.6 µM), hits mostly inhibitors; 310,000 compounds, 3.5% hits; AID 2546, 2010;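 also: Gal4-VP16 expression switched on by copper sulfate through the metallothionein promoter; nearly all actives have a fitted effect of over 50% in size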
TDP1 block = qHTS Assay for Inhibitors of Tyrosyl-DNA Phosphodiesterase (TDP1) | Tyrosyl-DNA phosphodiesterase 1 (Homo sapiens), Q9NUW8 | recombinant TDP1, AlphaScreen DNA substrate cleavage | Potency, µM (titrated, usually from 130 µM), actives largely listed as inhibitors | 350,000 compounds, 0.28% hits | AID 485290, 2010; also: nearly all actives have a fitted effect of over 40% in size
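AlphaScreen read-out: signal falls as enzyme removes the 3' tyrosine-FITC from a 5'-biotinylated DNA oligo (15 nM, 5 min, RT). Enzyme was E. coli-made recombinant Tdp1 at 1 nM, exposed to compound for 15 min beforehand; beads 10 ug/ml, 10 min.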
Hits are given with their value; n = inactive; u = inconclusive; x = no result shown; [ ] = remark or other dose. The list is not random: actives were taken first. Their share in the collection is about 19%. Calls follow the shape of the dose curve; as a rule, active = well fitted curve in the direction sought with a large enough effect; inconclusive = small, poorly fitted or top-dose-only effect, or another doubt; inactive = no such curve, though single readings can be large; an effect the other way counts as inactive or inconclusive.

SMILES | TDP1 cell CPT | RORg inh | TDP1 cell noCPT | Gal4-VP16 FLuc | TDP1 block
O=C(Nc1nc(-c2cc(Cl)sc2Cl)cs1)c1ccc(Br)s1 | 18.4µM | n | 16.4µM | n | n
COc1ccc(CCN2C(=O)CC(NNC(=O)c3ccccc3Br)C2=O)cc1OC (stereo not drawn) | n | n | n | n | n
O=C(NCc1ccccc1)c1ccc2c(c1)CCN2S(=O)(=O)c1ccccc1 | u | x | u | x | n
CC(C)[C@H](NC(=O)OCc1ccccc1)C(=O)OCC(=O)NCc1ccco1 | n | x | n | x | x
Cn1c(SCC(=O)N2CCCc3ccccc32)nnc1-c1ccco1 | n | n | n | n | n
Cc1cc(NCCCn2ccnc2)n2nc(C)c(-c3ccccc3)c2n1 | u | n | n | n | n
Cc1ccc(NS(=O)(=O)c2cc(C(=O)NCCCN(C)C)ccc2Cl)cc1Cl | n | x | n | x | n
COc1ccccc1/C=C/C(=O)NC(=S)N(C)C1CCCCC1 | n | u | n | 3.2µM | n
CCOc1ccccc1NC(=O)C(Cc1ccccc1)NS(=O)(=O)c1ccc(Br)s1 (stereo not drawn) | 23.1µM | x | u | x | n
COc1ccc(/C=C/C(=O)Nc2cccc(C(C)=O)c2)cc1 | u | 3.2µM | u | 6.3µM | n
Cc1ccc2cc3c(NC(=O)c4cccnc4)nn(C)c3nc2c1 | n | n | 13µM | n | n
Cc1cc(C(C)(C)C)oc1C(=O)N1CCN(C(=O)c2oc(C(C)(C)C)cc2C)CC1 | 18µM | n | 16µM | n | n
C=CCn1c(SCC(=O)NC(=O)c2cccn2C)nc2ccccc2c1=O | n | n | n | n | n
COc1ccc(NC(=O)CN2CCN(C3CCCCC3)C(=O)C2=O)cc1 | n | x | n | x | n
CCOC(=O)c1cc(C#N)c(Oc2ccc(F)cc2)nc1-c1ccccc1 | u | n | u | n | n
C/C=C/c1ccc2c(c1)O[C@H](CN(C)C(=O)NC1CCCC1)[C@H](C)CN([C@H](C)CO)S2(=O)=O | 18.4µM | x | 20.6µM | x | x
O=C(CSc1nnnn1-c1ccc2c(c1)OCO2)NCc1cccs1 | n | n | n | n | n
Cc1ccc(-c2[nH]nc(N)c2N=Nc2ccccc2C)cc1 | u | n | u | n | n
N#CCC(=O)Nc1ccc(C(=O)OCC(=O)c2ccc3c(c2)OCCO3)cc1 | u | n | 18µM | n | n
CCNC(=S)NNC(=O)c1c(Cl)c(C)nn1C | n | 6.31µM | n | u | n
CC(C)(C)C1CCc2c(sc3nc(-c4cc5cc(Br)ccc5oc4=O)[nH]c(=O)c23)C1 (stereo not drawn) | n | x | n | x | n
CCC(C)NC(=O)CSC1=Nc2ccccc2C2=NC(c3ccccc3)C(=O)N12 (stereo not drawn) | n | n | n | n | n
Cc1ccc(NC(=O)c2ccco2)c(NC(=O)c2ccccc2)c1 | n | n | n | n | x
COc1ccccc1CNC(=O)c1ccc2nc(C)c(N(C)Cc3ccc(NC(C)=O)cc3)n2c1 | 16µM | x | 15µM | x | x
COc1cc(C2C3CN(C)CC=C3C(C#N)=C(N)C2(C#N)C#N)ccc1OC(C)C (stereo not drawn) | n | n | n | n | n
SMILES | TDP1 cell CPT | RORg inh | TDP1 cell noCPT | Gal4-VP16 FLuc | TDP1 block
Cc1cc(C)c(C)c(S(=O)(=O)NCc2ccc(C(=O)N3CCN(C)CC3)cc2)c1C | n | n | n | u | n
COc1ccc(CCN2C(=O)CC(Nc3ccc(N4CCOCC4)cc3)C2=O)cc1OC (stereo not drawn) | n | n | 2.3µM | n | n
CN1C(=O)NC(c2ccccc2)C2=C1CN(CCc1ccccc1)C2=O (stereo not drawn) | n | n | n | n | n
CCOc1ccc(S(=O)(=O)Nc2ccc(S(=O)(=O)N3CCCC3)cc2)cc1 | n | n | n | n | n
Cn1c(=O)oc2cc(S(=O)(=O)NCc3ccncc3)ccc21 | 8.2µM | n | 8.2µM | u | n
CC(=O)C1CCC2C3CC=C4CC(SC(=N)N)CCC4(C)C3CCC12C (stereo not drawn) | 13µM | x | 8.2µM | x | x
O=C(Nc1ccc(Cl)c(S(=O)(=O)N2CCOCC2)c1)c1cn2ccccc2n1 | n | n | u | n | n
COc1ccc(C)cc1NC(=O)C(Cc1ccccc1)NS(=O)(=O)c1cccs1 (stereo not drawn) | 18.4µM | x | u | x | n
O=C(NC1CCCC1)C(c1ccc(Cl)cc1)N(Cc1ccc(F)cc1)C(=O)CCl (stereo not drawn) | 2.6µM | n | 2.6µM | n | n
N#Cc1cc(Oc2cccc3cccnc23)c(-n2nnc3ccccc32)cc1C#N | 7.1µM | u | 7.9µM | 6.3µM | n
CC(C)NC(=S)NC(=O)/C=C/c1cccc2ccccc12 | n | 1.41µM | n | 4.47µM | n
COc1cc(/C=N/NC(=O)CCC(=O)NCc2ccccc2)cc(OC)c1OC | n | n | n | n | n
CCn1cc(C(=O)Nc2ccc(OC)c(S(=O)(=O)N3CCCCC3)c2)c(=O)c2ccc(C)nc21 | u | n | 23µM | n | n
COc1ccc(C(=O)N[C@H](C(=O)Nc2nc3c(s2)CCCC3)C(C)C)cc1 | u | n | 23µM | n | n
COc1ccc(/C=N/NC(=S)Nc2ccccc2)cc1COc1cccc(C)c1C | u | 0.35µM | u | 0.71µM | x
Cc1c2ccccc2cc(Cc2ccccc2)[n+]1C | 23.1µM | n | 13µM | n | n
COc1cc(C(c2nnnn2C(C)(C)C)N2CCN(c3nc4ccccc4s3)CC2)ccc1O (stereo not drawn) | 15µM | n[10 µM] | 12µM | n | n
COc1ccc(NC(=O)Cc2ccc(C)cc2)c([N+](=O)[O-])c1 | n | n | u | n | n
CCOC(=O)C1CCC(CN(Cc2ccc(OC)cc2)S(=O)(=O)c2ccc(C)cc2)CC1 (stereo not drawn) | 20.6µM | x | 13µM | x | n
Cn1c(SCC(=O)N2c3ccccc3CCc3ccccc32)nnc1-c1cc2ccccc2cc1O | 16µM | n | 15µM | n | n
O=[N+]([O-])c1ccc(Nc2nc(Cl)nc(NCCO)n2)cc1 | n | n | n | n | n
Cc1ccc(C(=O)Nc2ccccc2N2CCN(C(=O)C(C)C)CC2)cc1C | u | n | 13µM | n | n
Cc1cc(N2CC(C(=O)NCc3cccnc3)CC2=O)ccc1C(C)C (stereo not drawn) | n | n | n | n | n
CN(c1ccccc1)S(=O)(=O)c1ccc(C(=O)Nc2nnc(C3CC3)o2)cc1 | n | 0.32µM | n | 1µM | n
CCOC(CCn1c(SCc2cccc([N+](=O)[O-])c2)nc2ccccc2c1=O)OCC | 16µM | u | u | n | n
O=C(C1=C[C@@H](c2coc3ccccc3c2=O)C[C@@H](OCc2ccc(CO)cc2)O1)N1CCCCCCC1 | 12µM | n | u | n | n
O=C(NC1CCCCCC1)C1CCN(S(=O)(=O)c2ccccc2)CC1 | n | n | n | n | n
